Experimental data reported in PubChem BioAssay (Tox21).
Records with an inconclusive call do not appear. More than one record can exist for a structure, and the calls need not agree. Calls of active or inactive are those of the source. Calls come from the whole dose curve; as a rule, active = well fitted curve in the direction sought with a large enough effect in the repeat runs; inconclusive = weak or mixed curves; inactive = no such curve, though single readings can be large; an effect the other way counts as inactive or inconclusive.

How the values were obtained:
[1] = A CellTox Green Cytotoxicity Assay to monitor cytotoxicity in HEK293 cells - 40 hour (AID 1224871); note: nearly all actives have a fitted effect of over 45% in size; note: potency is the fitted concentration of half-maximal effect
Method in brief: (§1)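 Read-out: fluorescence of a cell-impermeant cyanine dye staining DNA of dead cells, proportional to cytotoxicity. HEK293, 600 cells/well with reagent, compound (23 nL DMSO) added after 5 h; reads at 0, 8, 16, 24, 32, 40 h.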

[2] = qHTS RealTime-Glo MT Cell Viability Assay in HEK293 cells - 16 hour (AID 1224872); note: nearly all actives have a fitted effect of over 50% in size; note: potency is the fitted concentration of half-maximal effect
Method in brief: (§2)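 Luminescence generated by NanoLuc from substrate produced by living HEK293 cells served as the viability signal. Each value reflects the reading at its stated time point during continuous 40 h compound exposure at 37 C.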

[3] = qHTS RealTime-Glo MT Cell Viability Assay in HepG2 cells - 8 hour (AID 1224873); note: nearly all actives have a fitted effect of over 55% in size; note: potency is the fitted concentration of half-maximal effect
Method in brief: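 HepG2 cells mixed with RealTime-Glo MT reagents (NanoLuc plus cell-permeant prosubstrate) were seeded at 600 cells/well, incubated 5 h at 37 C/5% CO2, then pinned with compounds in DMSO; nonlytic luminescence tracked viability during 40 h treatment.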

[4] = A CellTox Green Cytotoxicity Assay to monitor cytotoxicity in HEK293 cells - 24 hour (AID 1224875); note: nearly all actives have a fitted effect of over 45% in size; note: potency is the fitted concentration of half-maximal effect
Method in brief: as §1

[5] = A CellTox Green Cytotoxicity Assay to monitor cytotoxicity in HepG2 cells - 16 hour (AID 1224876); note: nearly all actives have a fitted effect of over 45% in size; note: potency is the fitted concentration of half-maximal effect
Method in brief: (§3)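 HepG2, 600 cells/well premixed w/ CellTox Green; 5 h settle, 37 C/5% CO2; pintool cpd add (DMSO); 37 C, 40 h; fluorescence read at 0, 8, 16, 24, 32, 40 h.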

[6] = qHTS RealTime-Glo MT Cell Viability Assay in HepG2 cells - 32 hour (AID 1224877); note: nearly all actives have a fitted effect of over 55% in size; note: potency is the fitted concentration of half-maximal effect
Method in brief: (§4)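 Tox21 10K library screened in qHTS format on HepG2 cells carrying RealTime-Glo reagents. Compounds were added after a 5 h preincubation, and the luminescent signal from continuous culture was measured repeatedly during 40 h treatment.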

[7] = A CellTox Green Cytotoxicity Assay to monitor cytotoxicity in HepG2 cells - 24 hour (AID 1224878); note: nearly all actives have a fitted effect of over 45% in size; note: potency is the fitted concentration of half-maximal effect
Method in brief: as §3

[8] = A CellTox Green Cytotoxicity Assay to monitor cytotoxicity in HepG2 cells - 40 hour (AID 1224879); note: nearly all actives have a fitted effect of over 40% in size; note: potency is the fitted concentration of half-maximal effect
Method in brief: as §3

[9] = qHTS RealTime-Glo MT Cell Viability Assay in HEK293 cells - 0 hour (AID 1224880); note: nearly all actives have a fitted effect of over 45% in size; note: potency is the fitted concentration of half-maximal effect
Method in brief: (§5)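 Luminescence readout at each listed time point; HEK293, 600 cells/well, RealTime-Glo MT reagent added with cells; compounds pinned (23 nL in DMSO) after 5 h at 37 C; continuous culture at 37 C.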

[10] = A CellTox Green Cytotoxicity Assay to monitor cytotoxicity in HEK293 cells - 32 hour (AID 1224881); note: nearly all actives have a fitted effect of over 40% in size; note: potency is the fitted concentration of half-maximal effect
Method in brief: as §1

[11] = A CellTox Green Cytotoxicity Assay to monitor cytotoxicity in HepG2 cells - 0 hour (AID 1224882); note: nearly all actives have a fitted effect of over 35% in size
Method in brief: as §3

[12] = A CellTox Green Cytotoxicity Assay to monitor cytotoxicity in HepG2 cells - 32 hour (AID 1224883); note: nearly all actives have a fitted effect of over 50% in size; note: potency is the fitted concentration of half-maximal effect
Method in brief: as §3

[13] = A CellTox Green Cytotoxicity Assay to monitor cytotoxicity in HEK293 cells - 8 hour (AID 1224884); note: nearly all actives have a fitted effect of over 35% in size
Method in brief: as §1

[14] = qHTS RealTime-Glo MT Cell Viability Assay in HepG2 cells - 16 hour (AID 1224885); note: nearly all actives have a fitted effect of over 50% in size
Method in brief: as §4

[15] = qHTS RealTime-Glo MT Cell Viability Assay in HEK293 cells - 8 hour (AID 1224887); note: nearly all actives have a fitted effect of over 50% in size; note: potency is the fitted concentration of half-maximal effect
Method in brief: as §5

[16] = A CellTox Green Cytotoxicity Assay to monitor cytotoxicity in HEK293 cells - 16 hour (AID 1224888); note: nearly all actives have a fitted effect of over 35% in size; note: potency is the fitted concentration of half-maximal effect
Method in brief: as §1

[17] = qHTS RealTime-Glo MT Cell Viability Assay in HepG2 cells - 0 hour (AID 1224889); note: nearly all actives have a fitted effect of over 50% in size; note: potency is the fitted concentration of half-maximal effect
Method in brief: as §4

[18] = A CellTox Green Cytotoxicity Assay to monitor cytotoxicity in HepG2 cells - 8 hour (AID 1224890); note: nearly all actives have a fitted effect of over 45% in size; note: potency is the fitted concentration of half-maximal effect
Method in brief: as §3

[19] = qHTS RealTime-Glo MT Cell Viability Assay in HEK293 cells - 40 hour (AID 1224874); settings: RealTime-Glo luminescence; max response: stronger effect = lower value; note: nearly all actives have a fitted effect of over 50% in size; note: potency is the fitted concentration of half-maximal effect
Method in brief: as §5

[20] = qHTS RealTime-Glo MT Cell Viability Assay in HEK293 cells - 24 hour (AID 1224886); note: nearly all actives have a fitted effect of over 50% in size; note: potency is the fitted concentration of half-maximal effect
Method in brief: as §2
% is set by controls: 0 for no effect and ±100 for the full control effect.

CCOC(=O)/C=C(C)/C=C/C=C(C)/C=C/c1c(C)cc(OC)c(C)c1C
inactive: Potency [1] | Potency [2] | Potency [3] | Potency [4] | Potency [5] | Potency [6] | Potency [7] | Potency [8] | Potency [9] | Potency [10] | Potency [11] | Potency [12] | Potency [13] | Potency [14] | Potency [15] | Potency [16] | Potency [17] | Potency [18]

CC(C)CCCCCCCCCCCCCCC(=O)O
inactive: Potency [1] | Potency [2] | Potency [3] | Potency [4] | Potency [5] | Potency [6] | Potency [7] | Potency [8] | Potency [9] | Potency [10] | Potency [11] | Potency [12] | Potency [13] | Potency [14] | Potency [15] | Potency [16] | Potency [17] | Potency [18]

O=c1[nH]sc2ccccc12
active: Potency [1] 54.9 µM | Potency [2] 38.9 µM | Potency [3] 34.7 µM | Potency [19] 30.9 µM | Potency [5] 34.7 µM | Potency [6] 21.9 µM | Potency [7] 38.9 µM | Potency [8] 21.9 µM | Potency [10] 54.9 µM | Potency [12] 34.7 µM | Potency [20] 38.9 µM | Potency [15] 49 µM | Potency [18] 49 µM
inactive: Potency [9] | Potency [11] | Potency [17]

COc1ccc(C(=O)/C(Br)=C\C(=O)O)cc1
inactive: Potency [3] | Potency [5] | Potency [9] | Potency [11] | Potency [13] | Potency [16] | Potency [17] | Potency [18]
active: Potency [1] 24.5 µM | Potency [2] 38.9 µM | Potency [19] 34.7 µM | Potency [4] 34.7 µM | Potency [8] 13.8 µM | Potency [10] 30.9 µM | Potency [12] 13.8 µM | Potency [20] 38.9 µM

CCCCN1C(=O)[C@@H]([C@H](O)C2CCCCC2)NC(=O)C12CCN(Cc1ccc(Oc3ccc(C(=O)O)cc3)cc1)CC2
inactive: Potency [1] | Potency [2] | Potency [3] | Potency [4] | Potency [5] | Potency [6] | Potency [7] | Potency [8] | Potency [10] | Potency [11] | Potency [13] | Potency [20] | Potency [15] | Potency [16] | Potency [17] | Potency [18]

C[C@]12CCC(=O)C=C1CC[C@@H]1[C@@H]2[C@@H](O)C[C@@]2(C)[C@H]1CC[C@]2(O)C(=O)COC(=O)CCC(=O)O
inactive: Potency [1] | Potency [2] | Potency [3] | Potency [4] | Potency [5] | Potency [7] | Potency [8] | Potency [10] | Potency [11] | Potency [12] | Potency [14] | Potency [20] | Potency [15] | Potency [16]
active: Potency [9] 10.7 µM | Potency [17] 3.38 µM

O=C(O)c1cc(O)c2c(c1)C(=O)c1cccc(O)c1C2=O
inactive: Potency [1] | Potency [2] | Potency [3] | Potency [4] | Potency [5] | Potency [6] | Potency [7] | Potency [8] | Potency [9] | Potency [10] | Potency [11] | Potency [13] | Potency [14] | Potency [20] | Potency [15] | Potency [16] | Potency [17] | Potency [18]

NC(=O)N1C(=O)C(C(=O)c2cc(Cl)cs2)c2cc(F)c(Cl)cc21 (stereo not drawn)
inactive: Potency [1] | Potency [2] | Potency [3] | max response [19] -0.493% | Potency [4] | Potency [5] | Potency [7] | Potency [10] | Potency [11] | Potency [13] | Potency [20] | Potency [15] | Potency [16] | Potency [18]

CCCCCCCC/C=C\CCCCCCCCOCCO
inactive: Potency [3] | Potency [4] | Potency [6] | Potency [9] | Potency [11] | Potency [13] | Potency [16] | Potency [17]
active: Potency [1] 31.9 µM | Potency [2] 3.19 µM | Potency [19] 3.19 µM | Potency [7] 63.7 µM | Potency [8] 63.7 µM | Potency [12] 63.7 µM

CN(C)C(=O)C1(N2CCCCC2)CCN(CC[C@@]2(c3ccc(Cl)c(Cl)c3)CN(C(=O)c3ccccc3)CCO2)CC1
active: Potency [1] 28.9 µM | Potency [2] 12.9 µM | Potency [3] 45.8 µM | Potency [4] 40.8 µM | Potency [5] 40.8 µM | Potency [6] 18.2 µM | Potency [7] 20.4 µM | Potency [8] 20.4 µM | Potency [10] 32.4 µM | Potency [20] 11.5 µM | Potency [15] 16.2 µM | Potency [16] 45.8 µM | Potency [18] 45.8 µM
inactive: Potency [9] | Potency [11] | Potency [17]

CCCCC(CC)COP(=O)(O)OCC(CC)CCCC (stereo not drawn)
inactive: Potency [2] | Potency [3] | Potency [5] | Potency [6] | Potency [9] | Potency [11] | Potency [13] | Potency [14] | Potency [15] | Potency [17] | Potency [18]
active: Potency [1] 43.6 µM | Potency [4] 43.6 µM | Potency [8] 54.9 µM | Potency [10] 43.6 µM | Potency [16] 38.9 µM
49.1 µM (active) and inactive: Potency [7]

NC(=O)NS(=O)(=O)c1ccc(N)cc1
inactive: Potency [1] | Potency [2] | Potency [3] | Potency [4] | Potency [5] | Potency [6] | Potency [7] | Potency [8] | Potency [9] | Potency [10] | Potency [11] | Potency [12] | Potency [13] | Potency [14] | Potency [20] | Potency [15] | Potency [16] | Potency [17] | Potency [18]
